The results in this text go back to PubChem BioAssay AID504734 (The Scripps Research Institute Molecular Screening Center, 2011).

Screen size: about 340,000 compounds; about 730 (0.21%) were called active. What follows is part of a selection rich in actives, with near analogues and random picks from the rest. A number with no mark means an inactive call.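 The calls were made as follows: active = inhibition above the mean over all tested compounds plus 3 SD (cut at about 21% in these data); inactive = the rest.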

As a reminder, the inhibition is the drop in the measured response relative to a control, in per cent.

Sequence of Toll-like receptor 9 (Homo sapiens) + Myeloid differentiation primary response protein MyD88 (Homo sapiens) (Q99836 whole entry, looked up): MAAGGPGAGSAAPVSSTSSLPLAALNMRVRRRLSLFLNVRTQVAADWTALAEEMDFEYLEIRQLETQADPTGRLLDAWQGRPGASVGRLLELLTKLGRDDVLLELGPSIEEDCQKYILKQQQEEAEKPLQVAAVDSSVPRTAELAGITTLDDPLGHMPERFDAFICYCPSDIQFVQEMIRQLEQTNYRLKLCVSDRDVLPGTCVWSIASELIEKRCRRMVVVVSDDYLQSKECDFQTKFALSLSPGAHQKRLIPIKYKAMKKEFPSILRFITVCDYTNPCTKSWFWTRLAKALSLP
Sequence of Toll-like receptor 9 (Homo sapiens) + Myeloid differentiation primary response protein MyD88 (Homo sapiens) (Q9NR96 whole entry, looked up): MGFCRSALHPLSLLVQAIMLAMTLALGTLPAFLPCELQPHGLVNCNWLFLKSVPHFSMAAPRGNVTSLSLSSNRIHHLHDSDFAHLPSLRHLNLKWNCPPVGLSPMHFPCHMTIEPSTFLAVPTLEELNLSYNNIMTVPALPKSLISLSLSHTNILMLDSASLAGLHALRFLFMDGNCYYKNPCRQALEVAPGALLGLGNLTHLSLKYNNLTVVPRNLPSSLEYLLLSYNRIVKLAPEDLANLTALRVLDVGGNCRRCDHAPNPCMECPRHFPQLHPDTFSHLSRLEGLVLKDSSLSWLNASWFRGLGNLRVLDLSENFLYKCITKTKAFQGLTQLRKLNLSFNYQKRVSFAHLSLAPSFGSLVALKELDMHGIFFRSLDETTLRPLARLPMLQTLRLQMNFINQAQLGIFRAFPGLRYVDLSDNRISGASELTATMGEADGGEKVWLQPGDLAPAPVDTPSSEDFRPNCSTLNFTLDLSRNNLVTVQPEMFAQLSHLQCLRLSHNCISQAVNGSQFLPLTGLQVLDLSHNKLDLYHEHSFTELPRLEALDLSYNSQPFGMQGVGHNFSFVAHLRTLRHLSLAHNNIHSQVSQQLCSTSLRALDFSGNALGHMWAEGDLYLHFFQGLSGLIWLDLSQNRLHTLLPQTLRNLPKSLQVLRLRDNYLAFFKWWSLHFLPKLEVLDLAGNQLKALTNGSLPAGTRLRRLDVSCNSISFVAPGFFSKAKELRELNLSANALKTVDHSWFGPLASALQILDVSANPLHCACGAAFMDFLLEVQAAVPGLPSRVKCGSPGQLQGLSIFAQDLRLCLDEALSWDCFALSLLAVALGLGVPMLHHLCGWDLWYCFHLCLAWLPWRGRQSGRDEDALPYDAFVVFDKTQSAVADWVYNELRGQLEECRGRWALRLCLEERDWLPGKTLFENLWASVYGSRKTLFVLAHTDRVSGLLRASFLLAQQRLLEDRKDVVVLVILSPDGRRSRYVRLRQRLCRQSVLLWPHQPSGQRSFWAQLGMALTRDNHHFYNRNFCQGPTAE

This experiment has as its target Toll-like receptor 9 (Homo sapiens) + Myeloid differentiation primary response protein MyD88 (Homo sapiens) (UniProt Q9NR96+Q99836). Nature of the experiment: disruptors of TLR9 binding to MyD88 – cell-based, CHO, BLA complementation, fluorescence, primary screen (AID 504734).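 Also: 0% = DMSO only wells and 100% = clavulanate BLA inhibitor control wells.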 As to conditions: CHO BLA complementation TLR9-MyD88, CCF4 FRET ratio; at 4.98 µM; active compounds read high.
On to `Cc1ccccc1OCCOc1ccc([N+](=O)[O-])cc1/C=N/n1cnnc1`, for which the inhibition was -3.95%.

As to `COc1ccccc1CSc1ncc(-c2ccc([N+](=O)[O-])cc2)[nH]1`, the inhibition was 21.5% (active).

With `COc1ccc(S(=O)(=O)N(C)C[C@H]2OCc3cnnn3CCCC(=O)N([C@H](C)CO)C[C@H]2C)cc1`, the inhibition is -12.9%.

For the molecule `NS(=O)(=O)c1ccc(NC(=O)COC(=O)c2ccco2)cc1`, the inhibition is -0.62%.

`O=[N+]([O-])c1c(NCCO)cc(Sc2nc3ccccc3s2)c2nonc12`: the inhibition is 43.3% (active).

As for `Cc1cccc(S(=O)(=O)N(C)C[C@@H]2OCc3cnnn3CCCC(=O)N([C@H](C)CO)C[C@@H]2C)c1`, the inhibition was -11.3%.

Take `Cc1ccc(C(=O)NC(C)C(c2cccs2)N2CCOCC2)cc1C` (centres undefined): the inhibition was -1.7%.

As for `CCOC(=O)C(C(=O)c1ccccc1)C(c1ccccc1)c1nccc2ccccc12` (centres undefined), the inhibition was -3.27%.

Consider `Brc1ccc(C2=CC(c3ccco3)n3ncnc3N2)cc1` (centres undefined), for which the inhibition is 30.4% (active).

As to `O=C(CSc1ncn[nH]1)Nc1nc2c(F)c(F)c(F)cc2s1`, the inhibition was -0.11%.

Turning to `Cc1ccc(Cc2c(-c3ccc(C)cc3)nc3c4ccccc4ccn23)cc1`, the inhibition was 0.71%.

Consider `CCOC(=O)c1c(NC(=O)COC(=O)c2ccc(S(=O)(=O)C(F)F)cc2)sc(C(=O)N(C)C)c1C`, for which the inhibition is -11.2%.

In the case of `CC1(C)CC(=O)NC=C(c2ccccc2)C1`, the inhibition was -4.24%.

Consider `O=C(NCCN1CCOCC1)C1CCN(S(=O)(=O)c2ccccc2)CC1`, for which the inhibition is -8.07%.

Consider `COc1ccc([C@H]2C[C@@H](n3cc(COC(=O)c4ccccc4)nn3)[C@H](O)CN2C(=O)c2cccs2)cc1`, for which the inhibition was -6.05%.

On to `N#CCCN(C(=S)Nc1ccc(Cl)c(Cl)c1)C1CCCCC1`, for which the inhibition was 11.8%.

Turning to `Nc1ccccc1-c1nc2ccncc2[nH]1`, the inhibition was 5.69%.

Consider `Cc1cc(C)nc(SCc2cn3c(C)cc(C)nc3n2)n1`, for which the inhibition was -17%.

Take `Cc1cc2c3ccccc3[nH]c(=O)n2n1`: the inhibition is 1.06%.

As for `COC(=O)N(C)C[C@@H]1OCc2cnnn2CCCC(=O)N([C@@H](C)CO)C[C@@H]1C`, the inhibition is -7.29%.

As for `O=S(=O)(c1cccc(C(F)(F)F)c1)N1c2ccccc2-n2cccc2C1c1cccnc1` (centres undefined), the inhibition is 2.97%.

Consider `C[C@H]1CN([C@@H](C)CO)C(=O)CCCn2cc(nn2)CO[C@@H]1CN(C)S(=O)(=O)c1cccc(C#N)c1`, for which the inhibition is -7.52%.

For the molecule `COc1ccccc1NC(=O)C(CC(=O)O)Cc1cc(C)cc(C)c1` (centres undefined), the inhibition is 1.3%.

As for `CCCc1cc(=O)oc2c(C)c(OCC(=O)Nc3ccccn3)ccc12`, the inhibition was 6.85%.

On to `O=C(Cc1ccc([N+](=O)[O-])cc1)NCCS(=O)(=O)N1CCN(c2ccccc2)CC1`, for which the inhibition was 12.1%.

Consider `COc1cccc(C(=O)OCc2cc(=O)oc3c(C)c(C)ccc23)c1OC`, for which the inhibition was -5.33%.

For the molecule `O=C1c2cccc3c([N+](=O)[O-])ccc(c23)C(=O)N1CC1CCCO1` (centres undefined), the inhibition is 56.9% (active).

For the molecule `CC1(C)CC(=O)C(CC(=O)N2CCC(Cc3ccccc3)CC2)C(=O)C1`, the inhibition was -5.62%.

As to `C#Cc1cc(N2CCN(C(=O)c3ccoc3)CC2)n2nc(-c3cccc(Cl)c3)cc2n1`, the inhibition is 5.91%.

Turning to `COc1ccc(NC(=O)CN2C(=O)NC(C)(c3ccccc3)C2=O)cn1` (centres undefined), the inhibition was 4.63%.

As to `CNC(=S)NNC(=O)c1sccc1OCc1ccccc1`, the inhibition is -6.12%.

In the case of `O=C(NCCCNCc1ccccc1)c1ccc(/C=N/O)nc1`, the inhibition was -3.77%.

In the case of `O=c1[nH]c2ccccc2n1C1CCN(CCOc2ccccc2)CC1`, the inhibition was -9.37%.

Take `COc1ccc(-c2nc3cnccn3c2NC2CCCCC2)cc1-c1cccc(Cl)c1`: the inhibition was 40.9% (active).

For `CCN(C(=O)Nc1cccc2ccccc12)c1ccccc1`, the inhibition is -15.1%.

`NS(=O)(=O)c1ccc(NC(=O)COC(=O)c2c3c(nc4ccccc24)/C(=C\c2ccc4c(c2)OCO4)CCC3)cc1`: the inhibition is 25.9% (active).

`COc1ccccc1/C=C/C(=O)OCC(=O)NC1CCCCCC1`: the inhibition was 22.6% (active).

With `CN1OC[C@@H]2CN(S(=O)(=O)c3cccc(C(F)(F)F)c3)[C@H](c3ccc(-c4cc5ccccc5o4)cc3)C[C@@H]21`, the inhibition was -0.31%.

As to `COc1ccccc1-c1n[nH]nc1C1=CC(=O)CC(C)(C)C1`, the inhibition was 9.73%.

Turning to `CCOC(=O)C=Cc1ccc(C(=O)OCC)[nH]1`, the inhibition is 5.14%.

On to `COc1cc(C(=O)N2C(=O)c3cccc(N)c3C2=O)cc(OC)c1OC`, for which the inhibition was 20.9% (active).

`Cn1nc(N)c2ncc(C(Cl)(Cl)Cl)nc21`: the inhibition is -17.4%.

For `Cc1nnc(SC(C)C(=O)c2c[nH]c3ccccc23)n1C1CC1` (centres undefined), the inhibition is -9.37%.

On to `CCN(CC)C(=O)c1sc2nc(-c3ccccc3)ccc2c1N`, for which the inhibition is 1.41%.

On to `O=C(/C=C(O)/C=C/c1ccc(O)cc1)/C=C/c1ccc(O)cc1`, for which the inhibition was 42% (active).

For `CC(C)N=C1CCCC1C(=S)SSC(=S)C1CCCC1=NC(C)C` (centres undefined), the inhibition is 6.42%.

In the case of `COc1ccc(-c2nn(-c3ccccc3)cc2C(=O)Nc2nccs2)cc1OC`, the inhibition was 7.8%.

As for `COc1ccc(C2CC(c3cccs3)=NN2c2nc(C)c(C(C)=O)s2)cc1OC` (centres undefined), the inhibition was -3.47%.

Turning to `O=C(COC(=O)c1c2c(nc3ccccc13)/C(=C\c1cccs1)CCC2)Nc1ccccc1Cl`, the inhibition was 22% (active).

Consider `Cc1ccc(S(=O)(=O)N2C[C@]3(O)C[C@@H]4C(=O)N(c5ccccc5)C(=O)[C@@H]4C[C@]3(OC(=O)NC3CC3)C2)cc1`, for which the inhibition was -0.67%.

Turning to `Cc1cc(C)c2c(=O)n3c(nc2c1)C(CC(C)C)NC(=O)c1cc2ccccc2cc1-3` (centres undefined), the inhibition is 9.57%.

`COc1ccc(-c2cc(-c3ccc(N)cc3)nc(N)c2C#N)cc1OC`: the inhibition is -1.14%.

For the molecule `O=C(C[C@H]1C[C@H]2c3cc(NS(=O)(=O)c4ccc(F)cc4)ccc3O[C@H]2[C@H](CO)O1)NCc1cc(F)ccc1F`, the inhibition was -5.81%.

As to `COc1ccc(-c2nc3cc(C)ccn3c2NC2CCCCC2)cc1SC1CCCCC1`, the inhibition is -0.33%.

Turning to `COc1cc2[nH]c(O)c(C=O)c2cc1OC`, the inhibition is -8.58%.

In the case of `Cc1cc(OCC(=O)Nc2nccs2)c2c(C)c(C)c(=O)oc2c1`, the inhibition was -3.81%.

On to `CC1(C)OC(=O)C2=C(CC(c3ccccc3)OC2CCc2ccccc2)O1` (centres undefined), for which the inhibition is -19.4%.

In the case of `O=C(CSc1ccc(Cl)cc1)NC1CC1`, the inhibition is -15.8%.

Consider `O=[N+]([O-])c1cccc(/C=N/Nc2ncc(Br)cn2)c1`, for which the inhibition is -10.4%.
